# The entries come from a sample that favours hits as a whole.
# CBX7 inh = CBX7 chromodomain binding inhibitors, primary screen, biochemical, AlphaScreen; AlphaScreen His6-CBX7 / biotin-H3K27me3 peptide binding; stronger effect = lower value; normalised signal (fraction of DMSO) (test concentration not listed); actives 1.1% (n = 66,000); Chromobox protein homolog 7 (Homo sapiens), O95931; in the data active = normalised signal below about 0.5
# Target sequence (O95931 whole entry, looked up): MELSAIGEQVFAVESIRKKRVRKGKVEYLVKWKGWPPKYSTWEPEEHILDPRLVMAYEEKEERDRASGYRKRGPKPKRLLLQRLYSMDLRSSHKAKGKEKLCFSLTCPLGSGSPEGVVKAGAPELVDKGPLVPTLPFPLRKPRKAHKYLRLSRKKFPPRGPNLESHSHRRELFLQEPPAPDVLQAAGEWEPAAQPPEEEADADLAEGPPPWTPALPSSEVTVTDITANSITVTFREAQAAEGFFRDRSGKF
# Numbers without * were called inactive.
SMILES,CBX7 inh
O=C(Nc1nc(-c2ccncc2)cs1)c1ccc(S(=O)(=O)N2CCCCC2)cc1,1
CCn1cnc2cc(NCc3cccc(Br)c3)ccc21,0.45*
Cc1c(NC(=O)COc2ccccc2Cl)cccc1-c1nc2ncccc2o1,1.1
COc1ccccc1CNC(=O)c1ccc2c(c1)ncn2-c1cc(C)cc(C)c1,0.91
CCNC(=O)CC1Sc2ccccc2NC1=O (stereo not given),0.91
Cc1ccc(Cl)cc1NC1c2ncccc2C(=O)N1Cc1ccc(F)cc1 (stereo not given),0.86
Cc1ccc(NC2c3ccccc3C(=O)N2Cc2ccccc2Cl)cc1 (stereo not given),0.83
c1cncc(-c2nnc3ccc4ccccc4n23)c1,0.36*
Cc1ccc(CN2C(=O)CSc3ccc(C(=O)NCCc4ccccc4)cc32)cc1,0.92
CN(Cc1ccccc1)c1oc(COc2ccc(F)cc2)nc1C#N,0.44*
COc1ccccc1-c1c(C)[nH]n2c(=O)cc(Cc3ccccc3)nc12,0.94
Cc1ccc(NC(=O)C(=O)NCCCn2ccnc2)cc1Cl,0.91
Cc1n[nH]c(C)c1CCCCCOc1ccccc1F,1.1
Cc1ccc(NC(=O)CSc2nc3ccccc3nc2Cc2ccc(F)cc2)c(C)c1,1
Cc1ccc2nc3c(c(N)c2c1)CCN3c1ccccc1,1.1
Cc1ccc(-c2nc3ccccn3c2Nc2ccc3c(c2)OCO3)cc1,0.35*
COc1ccc(-c2nc3cc(C)ccn3c2Nc2ccccc2C)cc1,0.78
Cc1ccccc1OCCCCCc1c(C)n[nH]c1C,0.97
c1ccc2c(-c3nc(C4CCCCC4)no3)cc(-c3ccncc3)nc2c1,0.49*
COC(=O)c1c[nH]n2c(NC3CCCCC3)c(-c3ccc(OC)cc3)nc12,0.32*
CCOC(=O)c1cnc2ccc(OCC)cc2c1N1CCN(c2ccccc2OC)CC1,0.46*
COc1ccc(-c2nc(CSCC(=O)NCc3cccs3)c(C)o2)cc1,1.2
CCOc1ccc(C(=O)Nc2cccc(-c3nc4ccc(C)cc4o3)c2)cc1Cl,1.2
O=S(=O)(c1cccc(-c2nnc(-c3ccc(Br)cc3)o2)c1)N1CCOCC1,0.85
O=C(Nc1cccc(C(F)(F)F)c1)c1cc(-c2ccc(Cl)c(Cl)c2)on1,1.1
SMILES,CBX7 inh
COc1ccccc1OCCCCc1c(C)n[nH]c1C,0.97
O=C(c1cc(-c2ccc(O)cc2)on1)N1CCN(C(c2ccccc2)c2ccccc2)CC1,0.91
Cc1ccc(C(=O)CSc2n[nH]c(-c3ccncc3)n2)cc1,0.71
Cc1ccc(S(=O)(=O)N2CCN(c3ccc4nnc(-c5ccccc5)n4n3)CC2)cc1,0.7
Cc1ccc(-n2c(-c3ccccc3)cc3c2CC(C)(C)CC3=O)cc1Cl,0.82
Fc1cccc(Cl)c1Cc1noc(/C=C/c2ccccc2Cl)n1,1.1
C=CCn1c(=N)n(CCOc2ccccc2C)c2ccccc21,1
COc1ccc(-n2c(-c3ccc(C)cc3)cc3c2CC(C)(C)CC3=O)c(OC)c1,0.27*
Cc1nc2cc(NC(=O)c3ccc(S(=O)(=O)N4CCCCC4)cc3)ccc2s1,1.1
CC(=O)Nc1ccc(Nc2nc(-c3ccccc3)cs2)cc1,0.86
C=C(C)Cn1c(C2CC(=O)N(c3ccccc3)C2)nc2ccccc21 (stereo not given),0.77
O=C(CCc1nc(-c2ccccc2F)no1)N1CCN(c2cccc(Cl)c2)CC1,1
N#Cc1nc(COc2ccccc2F)oc1N1CCN(c2ccccc2)CC1,0.48*
Clc1ccc2nc(-c3ccccc3)c(Nc3ccc4c(c3)OCCO4)n2c1,1.1
O=C(Nc1ccc(S(=O)(=O)Nc2nccs2)cc1)c1ccccc1Br,1
CCCCN(CCCC)S(=O)(=O)c1ccc(C(=O)Nc2nc(-c3ccccn3)cs2)cc1,0.93
COC(=O)c1ccc(C(=O)NCCc2c(C)[nH]c3ccc(OCc4ccccc4)cc23)cc1,0.82
COc1cccc(C(=O)NCCN=C2NS(=O)(=O)c3ccccc32)c1,1
Clc1ccc(-c2nc3ccccn3c2Nc2ccc3c(c2)OCCO3)cc1,0.61
CCCCn1cnc2cc(NCc3ccc(Br)cc3)ccc21,0.25*
C=CCNC(=O)c1cnn2c(C(F)(F)F)cc(-c3ccccc3)nc12,1.1
Cc1ccc(S(=O)(=O)Nc2nc3ccccc3nc2Nc2ccccc2)cc1,1.1
COc1cccc(-n2ccnc2SCC(=O)Nc2ccccc2F)c1,0.53
Cc1ccc(C)c(-n2c(Cc3cc(=O)[nH]c(=O)[nH]3)nnc2SCc2ccc(Br)cc2)c1,1.1
COc1ccc(C(=O)NC(C)C(c2cccs2)N2CCN(c3ccccc3)CC2)cc1OC (stereo not given),0.68
SMILES,CBX7 inh
COc1ccc(OC)c(CNC(=O)CCc2cn(C)c3ccccc23)c1,0.95
CCc1cccc(NC(=O)c2cnn(-c3ccccc3)c2C2CCN(C(=O)OC(C)(C)C)CC2)c1,0.96
O=c1cc(N2CCN(Cc3ccccc3)CC2)[nH]c(=O)n1-c1ccccc1Cl,0.93
Cc1cccc(-c2nc3c(cnn3-c3ccccc3)c(=O)n2-c2ccccc2C)c1,0.89
COc1ccc(-c2c(C(F)(F)F)oc3c(CN4CCN(C)CC4)c(O)ccc3c2=O)cc1OC,1
O=C(Nc1nc(-c2ccncc2)cs1)c1ccc(S(=O)(=O)N2CCCCCC2)cc1,1
CC1CC(C)CN(S(=O)(=O)c2ccc(C(=O)Nc3nnc(-c4cccs4)o3)cc2)C1 (stereo not given),0.88
O=C(Nc1nc(-c2ccccn2)cs1)c1ccc(N2C(=O)CCC2=O)cc1,0.071*
COc1ccc(-c2nc(CS(=O)(=O)CC(=O)NCCN(C)C)c(C)o2)cc1,1
COc1ccccc1C(=O)NCCc1c(C)[nH]c2ccc(OC(F)(F)F)cc12,0.64
NS(=O)(=O)c1ccc(Nc2nnc(-c3ccc(O)cc3)c3ccccc23)cc1,0.85
CCOc1ccc(-c2nnc(Nc3ccc(O)cc3)c3ccccc23)cc1,1
COc1cc2c(C(=O)Nc3ccc(F)cc3F)cn(C)c(=O)c2cc1OC,1
O=C(C1CCC1)N1CCc2cc(S(=O)(=O)Nc3ccc(Br)cc3)ccc21,0.95
CCCCN(CC)S(=O)(=O)c1ccc(C(=O)Nc2nnc(-c3cccs3)o2)cc1,0.9
CC1CCN(Cc2cc(Cl)c3cccnc3c2O)CC1,0*
CCC(=C(c1ccc(OC)cc1)c1ccc(OC)cc1)c1cn(CC(O)CN2CCOCC2)c2ccccc12 (stereo not given),0.41*
COc1ccc(CCn2c(=O)c3cccnc3n(CC(N)=O)c2=O)cc1OC,0.8
O=C(NCc1ccc(F)cc1)c1cc2c(s1)-c1ccccc1OC2,1.1
COc1cc(OC)cc(N2C(=O)CC(N3CCC(O)CC3)C2=O)c1 (stereo not given),0.79
O=C(Nc1ccc(Cl)cc1)C1CCC(CNS(=O)(=O)c2cccc3cccnc23)CC1 (stereo not given),0.93
CCN(CC)S(=O)(=O)c1ccc2oc(C(=O)Nc3ccccc3Cl)c(C)c2c1,1.1
CCCCN(CCCC)S(=O)(=O)c1ccc(C(=O)Nc2nnc(COC)o2)cc1,0.16*
CC(C)(C)c1ccc2c(c1)N(CC(=O)NCCN1CCN(Cc3ccccc3)CC1)C(=O)CO2,0.98
Cc1cc(-c2ccccc2)nc(SCC(=O)O)n1,0.89
SMILES,CBX7 inh
COC(=O)CNC(c1ccccc1)c1cc(Br)ccc1NC(=O)c1ccc(Br)cc1 (stereo not given),0.96
Cc1nc(Nc2cccc(C(F)(F)F)c2)c2c(C)c(C)sc2n1,0.45*
CCOC(=O)c1c(NC(=O)COc2ccc(Cl)cc2C)sc2c1CCC(C)C2 (stereo not given),1.1
CCC(C)(C)C1CCc2oc3ccc(NS(=O)(=O)c4cccs4)cc3c2C1 (stereo not given),0.42*
O=C(Cn1ncc2ccsc2c1=O)N1CCC(Cc2ccccc2)CC1,0.89
O=C(NCc1ccc2c(c1)OCO2)[C@@H](c1ccccc1)N1Cc2ccccc2C1=O,1
O=C(c1ccc2nc(-c3ccco3)c(-c3ccco3)nc2c1)N1CCc2ccccc2C1,0.015*
CCOc1ccc2nc(N3CCCC(C(=O)NC4CCCCC4C)C3)sc2c1 (stereo not given),1.1
COc1ccc(-c2noc(CCC(=O)NCCN(C)C)n2)cc1,0.89
